# Bioassay records: PubChem BioAssay, National Center for Advancing Translational Sciences (NCATS)
# ATXN viability: Viability Counterscreen for Primary qHTS for Inhibitors of ATXN expression. S2 cells (HEK-293 line with an ATXN2-luciferase reporter) viability, CellTiter-Fluor protease fluorescence, 24 h. Potency, µM (doses to about 56.7 µM), hits mostly cytotoxic. 400,000 tested, 0.49% active. AID 651635, 2014; further: potency means the concentration at half of the fitted maximal effect; nearly all actives have a fitted effect of over 40% in size
# HepG2 tox: qHTS for Inhibitors of TGF-b: Cytotox Counterscreen | HepG2 CAGA-GFP viability, ATP luminescence, 18 h | Potency, µM (highest dose often 46.1 µM), for the others: at the highest dose activity change, negative = cytotoxicity, actives largely listed as cytotoxic | 410,000 tested, 0.76% active; further: potency means the concentration at half of the fitted maximal effect
#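 HepG2 CAGA-GFP cells (1000/well, DMEM with 1% FBS) received compound, then TGF-beta at 500 pg/mL final, and were incubated 18 hours at 37 degrees C. Viability was read by CellTiter-Glo luminescence. Media-only wells were set as complete cell-killing and DMSO as no toxicity.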
# TGFb SMAD3 inh: qHTS for Inhibitors of TGF-b; HepG2 CAGA-GFP TGF-b/SMAD3 reporter, GFP fluorescence, 18 h; TGF-beta stimulated, 500 pg/mL final; Potency, µM (titrated, usually from 46.1 µM), for inactives: at the top dose activity, negative = inhibition, hits mostly inhibitors; 410,000 tested, 1.2% active; further: potency means the concentration at half of the fitted maximal effect; on the % scale 0 is the no-effect control and ±100 the full control effect; nearly all actives have a fitted effect of over 65% in size
#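 TGF-beta reporter screen: HEPG2 CAGA-GFP, 1% FBS, 500 pg/mL TGF-beta final, 18 h; per-cell GFP summed per well; curves fitted and categorized by class.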
# uPA generation: qHTS for Inhibitors of Cell Surface uPA Generation | cell surface uPA generation assay, qHTS | Potency, µM (highest dose often 38.3 µM), for the others: top-dose activity change, negative = inhibition, most hits filed as inhibitors | 330,000 tested, 0.31% active; active means well fitted inhibition curve with a large enough effect; inconclusive means small, poorly fitted or top-dose-only effect; inactive means no such curve, though single readings can be large or run the other way; tested in mouse RAW 264.7 cells; further: potency means the concentration at half of the fitted maximal effect; on the % scale 0 is the no-effect control and ±100 the full control effect; nearly all actives have a fitted effect of over 55% in size
# ATXN2 expr inh: Primary qHTS for Inhibitors of ATXN expression; AID 1745845, 2022; HEK-293 ATXN2-luciferase reporter, luminescence, 24 h; Potency, µM (titrated, usually from 57 µM), without a hit: at the top dose activity change, negative = inhibition, usual class: inhibitors; 360,000 tested, 0.72% active; further: potency means the concentration at half of the fitted maximal effect; on the % scale 0 is the no-effect control and ±100 the full control effect; nearly all actives have a fitted effect of over 55% in size
#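 qHTS (up to 57 uM final) was run with 24 h compound exposure of reporter cells at 37 °C. Each well was multiplexed: SteadyGlo luminescence measured ATXN2-luciferase expression after a fluorogenic Gly-Phe-AFC viability readout (25 uM final).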
# Giardia kill: Small Molecules that selectively kill Giardia lamblia: qHTS. 340,000 tested, 0.15% active. AID 540267, 2011. activity change, % at 7.66 µM, hits read low. Giardia lamblia trophozoite viability; in the data active means activity change below about -80%; inconclusive means between about -30% and that limit;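 further: parasites exposed to compound for two days anaerobically before the ATP read; on the % scale 0 is the no-effect control and ±100 the full control effect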
#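 Compounds were tested on trophozoites seeded at 100 cells/well and held 48 hrs at 37 deg C anaerobically. An ATP-based luminescent kit measured the remaining live cells.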
# * marks the source's active call; other numbers are inactive results; i = inactive; ? = inconclusive; nt = no result given; ! = a repeat was not active; [ ] = another dose, or the depositor's remark. An excerpt weighted towards active compounds, which were near 2.6% of everything screened. Unless noted, the call rests on the fitted dose curve; in most records, active means well fitted curve in the direction sought with a large enough effect; inconclusive means small, poorly fitted or top-dose-only effect, or another doubt; inactive means no such curve, though single readings can be large; an effect the other way counts as inactive or inconclusive.
SMILES,ATXN viability,HepG2 tox,TGFb SMAD3 inh,uPA generation,ATXN2 expr inh,Giardia kill
O=C1Nc2ccc(Br)cc2C12NNc1ccccc1O2 (stereo not drawn),25µM*,-105%,-10%,?,?,-17
CCCNS(=O)(=O)Nc1ncnc(OCCOc2ncc(Br)cn2)c1-c1ccc(Br)cc1,nt,nt,nt,nt,16%,nt
O=C(Cn1nc(-c2ccc(Cl)cc2)c2ccccc2c1=O)Nc1cccc(C(F)(F)F)c1,?,-31%,11µM*,nt,-30%,nt
Cc1ccc(CNC(=O)c2ccccc2NS(C)(=O)=O)cc1,i,-1%,4%,2%,-13%,?
COc1ccc(NC(=O)c2cc(S(=O)(=O)N3CCCCC3)c[nH]2)cc1,i,-17%,-12%,27%,6%,3
COc1cccc(-c2ccnc(-n3ncc(C(=O)NCC(C)(C)CN(C)C)c3C)n2)c1,i,nt,nt,nt,nt,nt
CS(=O)(=O)N(Cc1ccccc1)c1ccc(C(=O)Nc2cccc(Cl)c2)cc1,nt,11µM*,16µM*,nt,0%,nt
COc1cc2c(cc1OC)C(C)N(C(=O)c1ccc(C)o1)CC2 (stereo not drawn),i,2%,0%,-8%,-6%,8
CCc1cc[n+](CC(=O)c2ccc(F)cc2)cc1C(=O)O,nt,2%,-8%,nt,nt,nt
CCCNC1=C(N(C(C)=O)c2cccc(F)c2)C(=O)c2ccccc2C1=O,nt,7.9µM*,?,-13%,28µM*,-1
NC(Cc1ccc(C(F)(F)F)cc1)c1csc(Nc2nccc(C(F)(F)F)n2)n1 (stereo not drawn),i,-105%,?,nt,?,nt
CCc1ccc(CNC(=O)C2CCCN(c3nnc(C)c4c(C)n(-c5ccc(OC)cc5)nc34)C2)cc1 (stereo not drawn),?,10µM*,11µM*,nt,-20%,nt
COc1ccc(CN2CCC3C=CCC(C(=O)O)C3C2=O)cc1OC (stereo not drawn),nt,-13%,-4%,nt,nt,-16
CCOC(=O)c1ccc(NC(=O)c2c(NCc3sccc3C)sc3c2CCC(C)C3)cc1 (stereo not drawn),?,-39%,14µM*,nt,-32%,nt
COc1cc(C2CC(c3cccs3)=NN2C(=O)CCl)ccc1OC(F)F (stereo not drawn),nt,6.3µM*,6.3µM*,-3%,?,-6
COc1cccc(CN2CC34CCC(CC3S2(=O)=O)O4)c1 (stereo not drawn),nt,1%,-2%,nt,nt,13
CCc1c(C)nc2cc(-c3ccc(OC)c(OC)c3)nn2c1N1CCC(C)CC1,i,-3%,-10%,-3%,-9%,20
O=C1CC(c2ccc(F)cc2)CC2=C1C(c1ccc([N+](=O)[O-])o1)Nc1ccccc1N2 (stereo not drawn),i,17%,-7%,-10%,12%,-90*
Cc1ccc2cc(CN(C(=O)c3cccc(Cl)c3)c3ccccc3)c(=O)[nH]c2c1,i,3%,6%,nt,8%,nt
COc1cccc(/C=N/NC(=O)C(=O)Nc2ccccc2OC(F)(F)C(F)F)c1O,?,-2%,-10%,-10%,10µM*,4
CN(C)CCOc1cc(-c2cn[nH]c2)ccc1NC(=O)C1COc2ccccc2O1 (stereo not drawn),nt,nt,nt,nt,-16%,nt
COc1ccc(C=CC(=O)c2ccc3cc(OC)c(OC)cc3c2)cc1OC,nt,-74%,?,nt,nt,nt
CC(C)(C)OC(=O)CN(Cc1ccc(Cl)cc1)Cc1ccc([N+](=O)[O-])s1,nt,nt,nt,nt,-19%,nt
O=C(NCCN1CCCC1)c1ccccc1Cl,i,6%,-5%,7%,-10%,-17
CCC(C)(C)OC(=O)N[C@@H](Cc1c[nH]c2ccccc12)C(=O)N[C@@H](CCSC)C(=O)N[C@@H](CC(=O)O)C(=O)N[C@@H](Cc1ccccc1)C(N)=O,i,nt,nt,nt,nt,nt
SMILES,ATXN viability,HepG2 tox,TGFb SMAD3 inh,uPA generation,ATXN2 expr inh,Giardia kill
COC(=O)N/N=C/c1cn(Cc2ccc(F)cc2)c2ccccc12,i,-53%,5µM*,3%,-21%,2
CCOc1cc(/C=C/C(=O)Nc2ccc(C(=O)NCCN(CC)CC)cc2)ccc1OCC(C)C,nt,13µM*,?,-24%,nt,-21
CNc1nc(-c2ccc3c(c2)CCN3C(=O)c2ccc(F)cc2)cs1,i,10%,1%,8%,nt,-16
CN1CCN(C(=O)Nc2cccc(Cl)c2)c2cccnc21,i,-53%,16µM*,nt,0%,nt
CCC(=O)O[C@H]1[C@H](O[C@@H]2[C@@H](C)[C@H](O[C@H]3C[C@@](C)(OC)[C@@H](O)[C@H](C)O3)[C@@H](C)C(=O)O[C@H](CC)[C@@](C)(O)[C@H](O)[C@@H](C)C(=O)[C@H](C)C[C@@]2(C)O)O[C@H](C)C[C@@H]1N(C)C,16µM*!,nt,nt,nt,6%,nt
Cc1ccccc1NC(=S)N=Nc1c(O)n(C)c2ccc(S(=O)(=O)N3CCOCC3)cc12,i,-36%,5.6µM*,-21%,-39%,-5
CC(C)[C@H](N)C(=O)N[C@H]1CCC2C3CC=C4C[C@@H](O)CC[C@]4(C)C3CC[C@@]21C (stereo partly drawn),?,20µM*,?,nt,nt,nt
Cn1c(=O)c2sccc2n2c(CCCC(=O)Nc3ccc(Cl)cc3)nnc12,i,0%,-5%,nt,-20%,nt
COc1ccc(C(O)c2nc(-c3cccc(C(F)(F)F)c3)cs2)cc1 (stereo not drawn),?,-43%,?,nt,?,nt
C(=NN=C1c2ccccc2-c2ccccc21)c1c[nH]c2ccccc12,19µM*,7%,?,0%,0%,-14
CN(C)c1ccc(/C=C/c2ccnc3c(O)ccc(O)c23)cc1,nt,-10%,-5%,nt,nt,nt
Cc1ccc2cccc(OC(=O)/C=C\c3ccccc3)c2n1,?,-64%,?,14%,-16%,-5
Cc1oc2c(c1C(=O)O)C(=O)c1ccccc1C2=O,i,7.1µM*,5µM*,-9%,-12%,?
O=C1NC[C@H](Cc2ccccc2)N(C[C@H]2CCCN2C[C@H](Cc2ccccc2)N2C[C@H](Cc3ccccc3)N(CC3CCCCCC3)C(=O)C2=O)C1=O,18µM*,-70%,?,?,?,-22
O=[N+]([O-])c1cc(Br)c(Nc2ccccc2)c([N+](=O)[O-])c1,13µM*,-121%,18µM*,?,nt,11
CC(C)(C)c1cc(NC(=O)c2ccc(OC3CCCC3)cc2)no1,i,1%,14%,-5%,6%,-16
C=CC(=O)N=c1sc2ccccc2n1-c1ccccc1,nt,4.5µM*,10µM*,-14%,18%[11.3 µM],13
O=C(CCCN1CCOCC1)c1ccc2c(c1)OCCO2,?,-5%,-1%,-1%,-13%,13
Cc1cc(C)cc(NC(=O)CSc2nc(-c3ccccc3)c3cc(F)ccc3n2)c1,nt,-5%,0%,nt,nt,nt
C=CCC[C@H](Cc1ccc(F)cc1)C(=O)OC[C@H](Cc1c[nH]c2ccccc12)NC(=O)[C@@H](CC=C)CC(=O)N[C@H](CO)Cc1ccccc1,?,-107%,13µM*,?,0%,8
O=C(N/N=C\c1c(O)ccc2ccccc12)c1ccc(O)cc1,?,-32%,0%,?,?,6
O=C(O)c1cc(Nc2cc(Cl)c3nonc3c2[N+](=O)[O-])ccc1O,11µM*,-12%,-26%,19%,nt,-24
OCC(O)COc1ccc(Cl)cc1 (stereo not drawn),i,nt,nt,nt,nt,nt
CN(C)CCCNc1cc(-c2ccccc2)nc2cc(-c3cccc(F)c3)nn12,?,-93%,?,5µM*,nt,13
